HIF activator: HIF pathway transcriptional activators, primary screen, cell-based, U2OS HRE-luciferase, luminescence; U2OS HRE-luciferase reporter; normalized: DMSO 0%, desferrioxamine 100%; activation, % at 7.5 µM (by protocol); 0.32% of 300,000 active; AID 1910, 2009;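 active means mean activation of at least 10% of the iron chelator positive control signal, with at least half of replicates also reaching 10%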
AI-2 QS mod: Vibrio harveyi AI-2 quorum sensing modulators, primary screen, JMH597 strain, luminescence/OD600 ratio. Vibrio harveyi JMH597 AI-2 luminescence/OD600 ratio, 9 h; active compounds read low; strain lacks LuxN and CqsS sensors; 0 = neutral-control median. activity change, % at 7.5 µM. 0.4% of 300,000 active. AID 2094, 2009; in the data active means activity change below about -75%, passing the limit was not always enough;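 further: luminescence divided by OD600 gain over 9 h not by final OD600 alone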
SUMO Mot1 rescue: yeast Mot1-301 growth rescue at high temperature, primary screen, SUMOylation pathway inhibitor project, S. cerevisiae, ATP luminescence, 38.5C. 1% of 320,000 active. S. cerevisiae Mot1-301 growth rescue; percent above DMSO median, 100 means doubled. growth rescue, % at 18.8 µM;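 active means every valid replicate shows activation above 250% relative to neutral control wells; inactive means the rest, any valid replicate at or below 250%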;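 further: OY570 slx delta 5 strain wells were the positive control but not used for scaling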
ALR inh: inhibitors of human ALR sulfhydryl oxidase, primary screen, biochemical, H2O2 detection, HRP-luminol luminescence, single point; FAD-linked sulfhydryl oxidase ALR (Homo sapiens), P55789; purified ALR, DTT oxidation; inhibition, % (no concentration beside the values); 3.8% of 290,000 active; AID 485317, 2010;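 active means mean replicate inhibition above about 79%, with every replicate also reaching it, limit read from the data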
Target sequence (P55789 whole entry, looked up): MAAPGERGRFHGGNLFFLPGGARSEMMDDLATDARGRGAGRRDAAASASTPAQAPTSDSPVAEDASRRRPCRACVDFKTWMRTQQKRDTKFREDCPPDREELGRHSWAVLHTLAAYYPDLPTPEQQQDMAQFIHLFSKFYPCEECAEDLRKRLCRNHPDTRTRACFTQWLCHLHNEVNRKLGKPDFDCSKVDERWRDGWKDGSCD
Numbers without * were called inactive. An excerpt weighted towards active compounds, which were near 4.8% of everything screened.

How did CC1CCN(S(=O)(=O)c2cccc(-c3csc(-c4cccnc4)n3)c2)CC1 do in these assays?
HIF activator: 0.1; AI-2 QS mod: 12.5; SUMO Mot1 rescue: 215.9; ALR inh: -23.7

How did CCOc1ccc(C(Nc2ccc(C)cc2)P2(=O)OCCC(C)O2)cc1 (stereo unspecified) do in these assays?
HIF activator: -0.5; AI-2 QS mod: -0.3; SUMO Mot1 rescue: -2.9; ALR inh: 98.5*

What do the screens show for `COc1cc(/C=N/Nc2nc3ccccc3[nH]2)cc(Br)c1OCC(=O)N(C)C`?
HIF activator: 0.2; AI-2 QS mod: 28.5; SUMO Mot1 rescue: 14.0; ALR inh: 98.9*

How did CCOc1cc(/C=C2\SC(=S)N(C(C(=O)O)c3ccccc3)C2=O)ccc1O (stereo unspecified) do in these assays?
HIF activator: 0.2; AI-2 QS mod: 33.6; SUMO Mot1 rescue: 3.2; ALR inh: 99.7*

Results for CCN(CC)CCCn1c2c(c(SCC(=O)Nc3nc4ccccc4s3)nc1=O)CCC2 ?
HIF activator: 0.7; AI-2 QS mod: 47.6; SUMO Mot1 rescue: 10.7; ALR inh: 98.7*

Results for N#Cc1c(-c2ccccc2)nc(SCC(=O)Nc2ccccc2)[nH]c1=O ?
SUMO Mot1 rescue: -21.9; ALR inh: 98.2*

How did N#Cc1ccc(Oc2ccc(S(=O)(=O)N3CCCC3)cn2)cc1 do in these assays?
HIF activator: -0.1; AI-2 QS mod: 0.9; SUMO Mot1 rescue: 3.0

Results for O=c1oc2ccccc2c2nccnc12 ?
HIF activator: 0.4; AI-2 QS mod: 7.3; SUMO Mot1 rescue: 323.9*; ALR inh: -6.6

What do the screens show for `C/C(=N\Nc1ccc(S(=O)(=O)N2CCCCC2)cn1)c1cccc(Br)c1`?
SUMO Mot1 rescue: -8.3; ALR inh: -0.4

Results for COC(=O)c1ccc(NC(=O)CCS(=O)(=O)c2ccc(Br)cc2)cc1 ?
HIF activator: 0.2; AI-2 QS mod: 23.5; SUMO Mot1 rescue: -13.6; ALR inh: -5.2

How did CCN(CC)c1ccc(CN(C(=O)c2cc(OC)c(OC)c(OC)c2)C2CCS(=O)(=O)C2)cc1 (stereo unspecified) do in these assays?
HIF activator: 0.1; AI-2 QS mod: 9.4; SUMO Mot1 rescue: -14.2; ALR inh: 93.7*

What do the screens show for `Cn1c(N)c(C(=O)NCc2ccccc2)sc1=S`?
HIF activator: 0.2; AI-2 QS mod: 30.8; SUMO Mot1 rescue: 10.0; ALR inh: 80.5*

How did CCCCC1(Br)C(=O)N(c2ccccc2)N(c2ccccc2)C1=O do in these assays?
SUMO Mot1 rescue: 33.4

What do the screens show for `Cc1ccc(NC(=O)c2cncc(Br)c2)c(O)c1`?
HIF activator: 4.6; AI-2 QS mod: 7.5; SUMO Mot1 rescue: 31.6; ALR inh: 24.0

Results for CN(C)S(=O)(=O)c1ccc(C(=O)NCc2nnc(SCC(=O)NCc3ccco3)o2)cc1 ?
HIF activator: -0.3; AI-2 QS mod: 6.6; SUMO Mot1 rescue: 182.8; ALR inh: 1.6

What do the screens show for `Nc1nc(-c2cc(O)ccc2[N+](=O)[O-])cc(-c2ccccc2)c1[N+](=O)[O-]`?
HIF activator: -0.8; AI-2 QS mod: 3.1; SUMO Mot1 rescue: -9.3; ALR inh: -7.8

Results for CCn1c(SCC(=O)Nc2cccc(OC)c2)nc2c(c1=O)SCC2 ?
HIF activator: -0.2; AI-2 QS mod: 30.7; SUMO Mot1 rescue: 14.9; ALR inh: 25.6

What do the screens show for `COc1ccccc1C(=O)Nc1nnc(CCc2ccccc2)s1`?
HIF activator: 3.6; AI-2 QS mod: 25.4; SUMO Mot1 rescue: 332.4*; ALR inh: -1.8

How did Cc1ccc(C(=O)CCNc2ccccc2)o1 do in these assays?
HIF activator: 0.1; AI-2 QS mod: 9.1; SUMO Mot1 rescue: 15.5; ALR inh: 97.5*

What do the screens show for `c1ccc2c3c([nH]c2c1)C(C1CCCCC1)N(Cc1ncc[nH]1)CC3` (stereo unspecified)?
HIF activator: -0.8; AI-2 QS mod: 26.4; SUMO Mot1 rescue: -7.8; ALR inh: 98.1*

What do the screens show for `Cc1cc(C)c2sc(NNC(=O)c3ccc(S(=O)(=O)N4CCc5ccccc5C4)cc3)nc2c1`?
HIF activator: 158.5*; AI-2 QS mod: 37.0; SUMO Mot1 rescue: 313.4; ALR inh: -11.9

Results for COc1cccc(N2CCN(Cc3ccsc3)CC2)c1 ?
HIF activator: -0.2; AI-2 QS mod: 10.2; SUMO Mot1 rescue: -13.6; ALR inh: 88.6*

How did CCn1nc(C)c(CNC(=O)Nc2ccccc2C(=O)OC)c1C do in these assays?
HIF activator: -0.4; AI-2 QS mod: 18.6; SUMO Mot1 rescue: -8.4; ALR inh: 96.4*

What do the screens show for `CCCCC(CCC(=O)O)(C(=O)OCC)c1csc(Nc2ccccc2)n1` (stereo unspecified)?
HIF activator: 0.2; AI-2 QS mod: -0.3; SUMO Mot1 rescue: -8.0; ALR inh: 95.8*

How did CCOc1cccc(-c2c(C(=O)N/N=C/c3ccc(C)o3)nnn2-c2nonc2N)c1 do in these assays?
HIF activator: 0.2; AI-2 QS mod: 6.5; SUMO Mot1 rescue: 59.6; ALR inh: 3.2

Results for Cc1ccc(OCCNc2ccc(C(F)(F)F)cc2[N+](=O)[O-])cc1 ?
HIF activator: 0.4; AI-2 QS mod: 8.6; SUMO Mot1 rescue: 2.7; ALR inh: 2.5

How did Cc1ccccc1N/N=C/c1ccc(C#N)cc1 do in these assays?
HIF activator: 0.2; AI-2 QS mod: -0.9; SUMO Mot1 rescue: 3.3; ALR inh: -1.0

How did COc1ccccc1/C=N/NC(=O)CC(=O)NCCc1ccccc1 do in these assays?
HIF activator: -0.1; AI-2 QS mod: 10.8; SUMO Mot1 rescue: 12.9; ALR inh: -9.2

What do the screens show for `COc1ccccc1N1CCN(C(=O)c2cc(=O)c3ccc(C)cc3o2)CC1`?
HIF activator: -0.1; AI-2 QS mod: 12.0; SUMO Mot1 rescue: -8.6; ALR inh: 98.9*

What do the screens show for `CCc1nc(Nc2ccc(N3CCN(C(C)=O)CC3)cc2)c2oc3ccccc3c2n1`?
HIF activator: 0.1; AI-2 QS mod: 26.7; SUMO Mot1 rescue: 7.2; ALR inh: 96.5*

Assay outcomes: PubChem, Broad Institute
